The source made the active and inactive calls. The rule behind the calls is not given here.
Each compound was assayed against Large T antigen (Simian virus 40) (UniProt P03070) (assay: large T antigen ATP hydrolysis inhibition – biochemical, ADP-Hunter, purified TAg, synthesized compounds, set 2 (AID 449729)). Conditions: purified TAg ATPase, ADP-Hunter fluorescence; series mostly up to 100 µM; inhibition: at the top concentration.
Sequence of Large T antigen (Simian virus 40) (P03070 whole entry, looked up): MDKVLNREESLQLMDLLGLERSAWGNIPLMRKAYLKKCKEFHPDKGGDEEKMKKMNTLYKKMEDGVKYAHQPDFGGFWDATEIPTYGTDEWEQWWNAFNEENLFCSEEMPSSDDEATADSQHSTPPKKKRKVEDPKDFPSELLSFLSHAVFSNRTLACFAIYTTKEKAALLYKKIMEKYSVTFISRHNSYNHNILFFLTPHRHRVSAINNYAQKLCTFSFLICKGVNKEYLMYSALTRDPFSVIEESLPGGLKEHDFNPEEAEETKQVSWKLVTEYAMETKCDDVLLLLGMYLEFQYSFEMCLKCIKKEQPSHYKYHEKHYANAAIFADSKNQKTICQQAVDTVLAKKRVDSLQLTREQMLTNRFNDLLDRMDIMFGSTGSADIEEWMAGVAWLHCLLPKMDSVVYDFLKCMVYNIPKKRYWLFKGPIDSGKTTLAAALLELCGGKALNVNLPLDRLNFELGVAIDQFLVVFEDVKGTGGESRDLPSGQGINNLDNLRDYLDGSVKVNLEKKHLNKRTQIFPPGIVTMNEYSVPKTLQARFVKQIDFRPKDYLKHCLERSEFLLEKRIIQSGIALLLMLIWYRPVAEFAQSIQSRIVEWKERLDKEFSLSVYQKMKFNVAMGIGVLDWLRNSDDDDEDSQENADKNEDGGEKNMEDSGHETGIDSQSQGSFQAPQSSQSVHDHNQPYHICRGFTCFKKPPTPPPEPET

**Q.** `Oc1ccc(C2(c3ccc(O)cc3)CC2)cc1` was tested. Which “inhibition” value did it give?
**A.** The value was 107% (inactive).

**Q.** For `CC(C)(c1ccc(O)cc1)c1cccc(O)c1`, which “inhibition” value is on record?
**A.** Its value is 6.54% (inactive).

**Q.** `C=C(c1ccc(F)cc1)c1ccc(F)cc1` was tested. Which “inhibition” value did it give?
**A.** Its value is -8.98% (inactive).

**Q.** For `C=C(c1ccc(Br)cc1)c1ccc(Br)cc1`, which “inhibition” value is on record?
**A.** The value was -0.08% (inactive).

**Q.** How did the “inhibition” value turn out when `C=C(c1cccc(OC)c1)c1cccc(OC)c1` was run?
**A.** The value was -17.5% (inactive).

**Q.** For `C=C(c1ccc(Cl)cc1)c1ccc(Cl)cc1`, which “inhibition” value is on record?
**A.** The value was -4.26% (inactive).

**Q.** How did the “inhibition” value turn out when `COc1cccc(C(C)(O)c2cccc(OC)c2)c1` was run?
**A.** The value was -2.76% (inactive).

**Q.** For `C=C(c1ccccc1Cl)c1ccccc1Cl`, which “inhibition” value is on record?
**A.** Its value is 5.38% (inactive).
